We go through 50 compounds from PubChem BioAssay AID504444 (National Center for Advancing Translational Sciences (NCATS), 2011).

The campaign covered roughly 360,000 compounds. About 7,500 (2.1%) were called active. Roughly 20% stayed inconclusive and do not appear here. The entries come from a sample that favours actives as a whole. Values without a mark were called inactive. Calls come from the whole dose curve; as a rule, active = well fitted inhibition curve with a large enough effect; inconclusive = small, poorly fitted or top-dose-only effect, or effect the other way; inactive = flat fitted curve, though single readings scatter.
% is set by controls: 0 for no effect and ±100 for the full control effect; potency is the fitted concentration of half-maximal effect.

The nature of the test: Nrf2 qHTS screen for inhibitors. Note: nearly all actives have a fitted effect of over 60% in size. Particulars: A549 ARE-Fluc reporter, luciferase luminescence, 18-24 h; series mostly up to 46 µM; activity change, negative = inhibition: at the top concentration. In short, it runs like this: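 Quantitative HTS in A549 cells stably bearing an antioxidant response element-firefly luciferase construct. Inhibition of Nrf2-driven transcription was scored by luminescence after 18-24 h of compound exposure at 37 °C.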
For `CCC(C(=O)Nc1cc(OC)ccc1OC)n1c(=O)c(C(F)(F)F)nc2ccccc21` (stereo not given), the “activity change, negative = inhibition” value was -29.5%. On the same count and under the same terms, the figure for `CSCCC(NC(=O)c1ccccc1)C(=O)N1CCN(Cc2ccc(Cl)cc2)CC1` (stereo not given) is -24.3%. With `CCCCN(C(=O)c1cccc(N2C(=O)c3ccccc3C2=O)c1)c1c(N)n(CCCC)c(=O)[nH]c1=O`, the “activity change, negative = inhibition” value was 19.8%. For the compound `N#Cc1ccc(OC2=NS(=O)(=O)c3ccccc32)cc1`, the “activity change, negative = inhibition” value was 0%.

On to `COc1ccc(/C=N/NS(=O)(=O)c2ccc(NC(C)=O)cc2)cc1`, for which the “activity change, negative = inhibition” value was -2.95%. Still for that read-out and setting: in the case of `COc1ccc(S(=O)(=O)N/N=C\c2ccc(OC)c(COc3ccc(C)cc3[N+](=O)[O-])c2)cc1` it was -12.6%.

For the compound `Cc1nn(-c2ccccc2)c(C)c1NC(=O)COc1ccc(Cl)cc1Cl`, the Potency was 16.4 µM (active). For `CCOc1ccc(C(=O)c2cn(Cc3ccc(F)cc3)c3ccc(F)cc3c2=O)cc1`, the “activity change, negative = inhibition” value was -26.7%. In the case of `CC(C)Cc1ccc(S(=O)(=O)N2CCN(C(=O)c3ccco3)CC2)cc1`, the Potency is 18.4 µM (active). Take `Cc1ccc(Nc2c(-c3ccc(N(C)C)cc3)nc3nc[nH]n23)cc1`: the “activity change, negative = inhibition” value was 27.1%. The same measure, in the same setting: in the case of `CN(C)c1ccc(C2N(C)C(=O)c3ccccc3N2C)cc1` (stereo not given) it was -2.93%. Same read-out and setting: the figure for `O=C(Nc1c(C(=O)N2CCN(c3ccc(F)cc3)CC2)oc2ccccc12)c1ccco1` is -36.8%; for `CCOC(=O)C1CCCN(C(=O)C2CCN(S(=O)(=O)c3ccc(Cl)c(C(F)(F)F)c3)CC2)C1` (stereo not given) it is -7.11%. As to `Cc1ccc(C)c(S(=O)(=O)N2CCN(c3ncnc4sccc34)CC2)c1`, the Potency was 18.4 µM (active).

In the case of `CCC(=O)Nc1ccc2nc(SCC(=O)N3CCc4ccccc43)sc2c1`, the “activity change, negative = inhibition” value was 8.17%. Same read-out and setting: in the case of `CCCCNC(=O)CSc1nc2ccc(NC(=O)CSc3nnc(COc4ccccc4C)n3C)cc2s1` it was -7.65%. On to `CCOC(=O)c1ccc(NC(=O)C2CC(=O)N(c3ccc(C(C)C)cc3)C2)cc1` (stereo not given), for which the “activity change, negative = inhibition” value was -5.85%. On to `CCN1/C(=C/C(=S)Nc2ccccc2)Sc2ccccc21`, for which the Potency was 6.51 µM (active).

On to `O=C(Nc1ccc(S(=O)(=O)N2CCCCCC2)cc1)c1c(F)cccc1F`, for which the “activity change, negative = inhibition” value is -17.6%. Same read-out and setting: the figure for `O=C(Nc1ccncc1)Nc1ccc(F)cc1` is 22.6%; for `Cc1ccc(C)c(N2CCN(CCCNC(=O)Nc3ccc(Cl)cc3)CC2)c1` it is 10.3%; for `CCOc1ccc(NC(=O)CCC(=O)N2CC(C)Oc3ccc(C)cc32)cc1` (stereo not given) it is 1.09%. For `CN(C)C(=O)c1coc2nc3ccccc3nc12`, the “activity change, negative = inhibition” value is 0.918%. The same measure, in the same setting: the figure for `O=c1[nH]c(=O)c2nc3ccccc3nc2[nH]1` is 10.6%.

In the case of `CC(=O)Nc1cccc(/C(C)=N/NC(=O)c2c(-c3ccccc3Cl)noc2C)c1`, the Potency is 9.2 µM (active).

Consider `Cc1ccc(Nc2c(-c3ccc(C)cc3)nc3cnccn23)cc1`, for which the activity change, negative = inhibition is -2.28% [at 9.27 µM]. As for `CCOc1cc(/C=C(/C#N)c2ccc(Cl)cc2)cc(Cl)c1OCC(=O)O`, the Potency was 8.2 µM (active).

As to `CCCCCc1ccc(-c2ccc(OCC)cc2)nc1`, the Potency was 0.366 µM (active).

With `O=C(c1ccccc1)N1CCN(C(=O)c2cc3nc(-c4ccccc4)cc(C(F)(F)F)n3n2)CC1`, the Potency is 25.9 µM (active).

Turning to `Cc1nn(CC(=O)O)c(=O)c2cc3cc(F)ccc3n12`, the “activity change, negative = inhibition” value was 1.3%. Turning to `CCN(CC)c1nc(C#N)nc(OC)n1`, the “activity change, negative = inhibition” value is -16.4%. As for `CN(C)CCCNC(=O)/C=C/c1ccc(OCc2c(F)cccc2Cl)cc1`, the Potency was 20.6 µM (active).

`Nc1c(C(=O)NCc2ccccc2)sc2nc3c(cc12)C(=O)CCC3`: the “activity change, negative = inhibition” value is 9.66%. Still for that read-out and setting: the figure for `COc1cc(/C=C/CNC[C@H]2O[C@@H](n3cnc(C(N)=O)n3)[C@H](O)[C@@H]2O)ccc1O` is -6.54%. Turning to `CCOC(=O)C1CCN(C(=O)CN2C(=O)NC(C)(c3ccc4cc(OC)ccc4c3)C2=O)CC1` (stereo not given), the “activity change, negative = inhibition” value was -3.88%. In the case of `Cc1cc2c(cc1C)NC1(C[C@H]3CCC(=O)N4CC[C@@H](C1)[C@@H]34)C(=NC(C)(C)CC(C)(C)C)N2` (stereo not given in full), the “activity change, negative = inhibition” value is -23.5%. For `Cc1ccc(NC(=O)C2CC2)cc1S(=O)(=O)N1CCOCC1`, the “activity change, negative = inhibition” value is 3.69%. On the same count and under the same terms, the figure for `Cc1nn(-c2ccc(N3CCCCC3)nn2)c(C)c1CCC(=O)NCc1ccc(F)cc1` is -5.58%; for `COc1ccc(-c2nc(CN3CCC(C(=O)NCCN(CC(C)C)CC(C)C)CC3)c(C)o2)cc1OC` it is 1.5%; for `COc1ccc2[nH]c(C(=O)N3CCN(C)CC3)c(C)c2c1` it is 21.1%. `CC(=O)Nc1ccc(S(=O)(=O)NCCC(=O)N2CCN(c3ccccc3Cl)CC2)cc1`: the “activity change, negative = inhibition” value was -4.63%. Same read-out and setting: the figure for `COc1ccc(NC(=O)CSC2=Nc3ccccc3C3=NC(CC(=O)NCc4ccccc4OC)C(=O)N23)cc1Cl` (stereo not given) is 7.31%. For `CCCCNC(=O)CN1C(=O)NC(Cc2ccccc2)(Cc2ccccc2)C1=O`, the “activity change, negative = inhibition” value was -31.4%. On the same count and under the same terms, in the case of `Cc1cccc(Nc2nc(C)nc(N)c2S(=O)(=O)c2ccccc2)c1` it was -16%. Take `Cc1ccc(NS(=O)(=O)c2cccs2)cc1S(=O)(=O)N1CCCCCC1`: the Potency was 7.31 µM (active). Consider `COc1ccc(-c2csc(N3CCN(Cc4ccc5c(c4)OCO5)CC3)n2)cc1`, for which the “activity change, negative = inhibition” value was -26.4%. Same read-out and setting: in the case of `COc1ccccc1N(CCOc1ccccc1)S(=O)(=O)c1ccccc1` it was -5.25%. For `COc1cc(C(=O)CCc2ccc3c(c2)OCO3)cc(OC)c1OC`, the “activity change, negative = inhibition” value is 0.0369%. With `CCN(CC)S(=O)(=O)c1cccc(NC(=O)c2ccc(S(=O)(=O)N3CCCC3)cc2)c1`, the Potency is 23.1 µM (active). With `CCCCNS(=O)(=O)c1ccc2nc(SCC(=O)Nc3cc(C)cc(C)c3)[nH]c2c1`, the Potency is 13 µM (active).
